# Laboratory results from ChEMBL document CHEMBL2218924, “A broad activity screen in support of a chemogenomic map for kinase signalling research and drug discovery” (Biochem J, 2013).
# Columns and labels:
# [1] = biological target: Serine/threonine-protein kinase PAK 5 (Homo sapiens) (UniProt Q9P286); conditions: at 1 µM
# [2] = biological target: Serine/threonine-protein kinase PAK 5 (Homo sapiens) (UniProt Q9P286); conditions: at 10 µM
# [3] = biological target: Serine/threonine-protein kinase PAK 6 (Homo sapiens) (UniProt Q9NQU5); conditions: at 1 µM
# [4] = biological target: Serine/threonine-protein kinase PAK 6 (Homo sapiens) (UniProt Q9NQU5); conditions: at 10 µM
# [5] = biological target: PAS domain-containing serine/threonine-protein kinase (Homo sapiens) (UniProt Q96RG2); conditions: at 1 µM
# [6] = biological target: PAS domain-containing serine/threonine-protein kinase (Homo sapiens) (UniProt Q96RG2); conditions: at 10 µM
# [7] = biological target: Activated CDC42 kinase 1 (Homo sapiens) (UniProt Q07912); conditions: at 1 µM
# [8] = biological target: Activated CDC42 kinase 1 (Homo sapiens) (UniProt Q07912); conditions: at 10 µM
# [9] = biological target: ALK tyrosine kinase receptor (Homo sapiens) (UniProt Q9UM73); conditions: at 1 µM
# [10] = biological target: ALK tyrosine kinase receptor (Homo sapiens) (UniProt Q9UM73); conditions: at 10 µM
# [11] = biological target: T1, Activin receptor type-1B (Homo sapiens) (UniProt P36896); conditions: at 1 µM
# T1 sequence (whole entry): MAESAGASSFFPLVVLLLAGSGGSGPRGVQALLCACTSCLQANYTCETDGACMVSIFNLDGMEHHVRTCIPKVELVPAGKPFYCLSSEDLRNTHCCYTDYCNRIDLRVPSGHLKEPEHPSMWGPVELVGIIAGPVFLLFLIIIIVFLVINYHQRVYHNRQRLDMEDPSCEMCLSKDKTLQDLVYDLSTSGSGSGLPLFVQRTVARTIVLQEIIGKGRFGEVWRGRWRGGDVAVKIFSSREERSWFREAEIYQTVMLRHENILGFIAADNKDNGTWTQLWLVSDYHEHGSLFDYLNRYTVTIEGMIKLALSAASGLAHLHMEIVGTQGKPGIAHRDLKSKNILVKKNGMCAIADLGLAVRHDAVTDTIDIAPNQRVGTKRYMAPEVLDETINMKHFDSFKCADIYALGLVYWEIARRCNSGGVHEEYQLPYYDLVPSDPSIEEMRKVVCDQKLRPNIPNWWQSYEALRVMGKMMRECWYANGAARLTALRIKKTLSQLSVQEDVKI
# [12] = biological target: T1, Activin receptor type-1B (Homo sapiens); conditions: at 10 µM
# [13] = biological target: T2, AMP-activated protein kinase (AMPK) alpha-1/beta-1/gamma-1 (Homo sapiens) (UniProt P54619+Q9Y478+Q13131); conditions: at 1 µM
# [14] = biological target: T2, AMP-activated protein kinase (AMPK) alpha-1/beta-1/gamma-1 (Homo sapiens); conditions: at 10 µM
# [15] = biological target: T3, AMP-activated protein kinase, AMPK (Homo sapiens) (UniProt P54646+O43741+P54619+Q9UGJ0+Q9Y478+Q13131+Q9UGI9); conditions: at 1 µM
# [16] = biological target: T3, AMP-activated protein kinase, AMPK (Homo sapiens); conditions: at 10 µM
# [17] = biological target: T4, NUAK family SNF1-like kinase 1 (Homo sapiens) (UniProt O60285); conditions: at 1 µM
# T4 sequence (whole entry): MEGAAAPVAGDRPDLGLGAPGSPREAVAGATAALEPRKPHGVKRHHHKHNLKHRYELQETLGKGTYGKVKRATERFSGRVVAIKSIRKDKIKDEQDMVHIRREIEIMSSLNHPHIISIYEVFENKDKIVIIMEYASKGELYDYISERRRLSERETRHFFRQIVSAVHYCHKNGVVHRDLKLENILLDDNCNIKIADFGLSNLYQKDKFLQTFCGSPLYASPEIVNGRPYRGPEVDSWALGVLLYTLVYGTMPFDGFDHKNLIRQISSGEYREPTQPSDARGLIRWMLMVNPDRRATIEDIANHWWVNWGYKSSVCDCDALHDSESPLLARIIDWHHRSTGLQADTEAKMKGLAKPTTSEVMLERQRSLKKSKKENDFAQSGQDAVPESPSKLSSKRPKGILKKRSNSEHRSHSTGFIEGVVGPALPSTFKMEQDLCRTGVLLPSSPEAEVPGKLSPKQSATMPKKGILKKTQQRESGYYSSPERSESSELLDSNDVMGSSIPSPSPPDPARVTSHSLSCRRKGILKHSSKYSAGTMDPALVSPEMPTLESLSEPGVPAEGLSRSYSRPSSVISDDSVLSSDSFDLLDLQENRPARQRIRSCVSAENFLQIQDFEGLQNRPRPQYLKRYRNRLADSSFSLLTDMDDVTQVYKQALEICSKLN
# [18] = biological target: T4, NUAK family SNF1-like kinase 1 (Homo sapiens); conditions: at 10 µM
# [19] = biological target: T5, Mitogen-activated protein kinase kinase kinase 5 (Homo sapiens) (UniProt Q99683); conditions: at 1 µM
# T5 sequence (whole entry): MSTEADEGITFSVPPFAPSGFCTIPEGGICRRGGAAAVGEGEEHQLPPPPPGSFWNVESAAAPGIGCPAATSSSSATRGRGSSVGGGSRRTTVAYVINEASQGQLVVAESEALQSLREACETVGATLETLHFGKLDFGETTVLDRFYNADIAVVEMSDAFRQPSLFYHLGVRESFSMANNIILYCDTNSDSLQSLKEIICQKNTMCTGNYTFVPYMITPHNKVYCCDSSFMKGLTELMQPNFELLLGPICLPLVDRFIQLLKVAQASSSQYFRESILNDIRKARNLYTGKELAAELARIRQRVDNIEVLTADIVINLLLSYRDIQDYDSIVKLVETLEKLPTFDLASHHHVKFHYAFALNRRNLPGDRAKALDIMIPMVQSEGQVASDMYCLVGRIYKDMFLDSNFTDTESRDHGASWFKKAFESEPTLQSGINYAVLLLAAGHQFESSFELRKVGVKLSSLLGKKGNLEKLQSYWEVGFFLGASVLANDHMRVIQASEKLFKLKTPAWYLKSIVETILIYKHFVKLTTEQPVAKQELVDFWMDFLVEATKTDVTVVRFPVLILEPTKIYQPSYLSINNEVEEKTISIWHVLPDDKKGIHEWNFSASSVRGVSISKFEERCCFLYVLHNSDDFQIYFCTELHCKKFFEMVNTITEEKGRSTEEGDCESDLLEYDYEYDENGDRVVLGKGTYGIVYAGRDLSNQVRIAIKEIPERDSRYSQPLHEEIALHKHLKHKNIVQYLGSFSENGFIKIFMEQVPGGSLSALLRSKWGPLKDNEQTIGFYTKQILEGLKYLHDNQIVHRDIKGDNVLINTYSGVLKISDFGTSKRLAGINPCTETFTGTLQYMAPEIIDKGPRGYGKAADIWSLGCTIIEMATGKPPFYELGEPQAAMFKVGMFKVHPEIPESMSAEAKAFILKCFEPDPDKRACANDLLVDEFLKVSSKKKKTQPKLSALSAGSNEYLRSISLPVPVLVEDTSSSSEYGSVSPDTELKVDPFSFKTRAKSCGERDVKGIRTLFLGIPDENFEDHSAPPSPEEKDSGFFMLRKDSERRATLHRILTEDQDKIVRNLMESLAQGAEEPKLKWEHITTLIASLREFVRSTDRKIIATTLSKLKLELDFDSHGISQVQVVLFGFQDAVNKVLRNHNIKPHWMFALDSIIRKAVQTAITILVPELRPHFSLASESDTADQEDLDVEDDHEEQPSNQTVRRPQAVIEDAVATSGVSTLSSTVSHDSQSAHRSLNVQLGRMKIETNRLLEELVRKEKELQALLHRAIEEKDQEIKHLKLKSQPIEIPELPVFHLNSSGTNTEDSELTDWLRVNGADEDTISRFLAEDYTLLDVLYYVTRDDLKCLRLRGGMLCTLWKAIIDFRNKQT
# [20] = biological target: Platelet-derived growth factor receptor alpha (Homo sapiens) (UniProt P16234); conditions: at 1 µM
# Sequence of Platelet-derived growth factor receptor alpha (Homo sapiens) (P16234 whole entry): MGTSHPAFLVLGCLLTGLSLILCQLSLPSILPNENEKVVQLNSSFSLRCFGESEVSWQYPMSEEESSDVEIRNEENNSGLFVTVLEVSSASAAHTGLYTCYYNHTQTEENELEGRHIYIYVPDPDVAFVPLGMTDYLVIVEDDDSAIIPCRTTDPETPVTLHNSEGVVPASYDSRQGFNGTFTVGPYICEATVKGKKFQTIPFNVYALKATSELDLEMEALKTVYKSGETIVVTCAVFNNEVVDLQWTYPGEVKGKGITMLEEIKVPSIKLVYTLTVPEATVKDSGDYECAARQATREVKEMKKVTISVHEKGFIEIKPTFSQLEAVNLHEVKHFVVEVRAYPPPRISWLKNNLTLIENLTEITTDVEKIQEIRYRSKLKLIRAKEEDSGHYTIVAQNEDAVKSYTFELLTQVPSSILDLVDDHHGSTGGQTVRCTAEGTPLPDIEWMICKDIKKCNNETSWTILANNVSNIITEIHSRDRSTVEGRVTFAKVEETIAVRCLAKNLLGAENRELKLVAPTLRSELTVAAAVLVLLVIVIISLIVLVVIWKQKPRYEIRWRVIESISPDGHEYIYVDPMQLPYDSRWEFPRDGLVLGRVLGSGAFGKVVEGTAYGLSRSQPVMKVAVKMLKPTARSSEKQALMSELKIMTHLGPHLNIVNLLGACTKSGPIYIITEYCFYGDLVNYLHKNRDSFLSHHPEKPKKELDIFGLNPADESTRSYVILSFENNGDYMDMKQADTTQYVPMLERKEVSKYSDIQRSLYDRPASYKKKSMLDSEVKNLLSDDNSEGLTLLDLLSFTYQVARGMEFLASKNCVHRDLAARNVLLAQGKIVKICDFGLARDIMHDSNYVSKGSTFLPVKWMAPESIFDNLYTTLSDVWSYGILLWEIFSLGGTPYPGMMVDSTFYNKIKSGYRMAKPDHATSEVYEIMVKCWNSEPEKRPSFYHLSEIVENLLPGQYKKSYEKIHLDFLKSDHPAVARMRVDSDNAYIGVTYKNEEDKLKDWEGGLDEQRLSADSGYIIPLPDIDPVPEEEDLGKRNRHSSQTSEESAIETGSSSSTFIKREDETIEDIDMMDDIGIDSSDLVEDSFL
# Sequence of Serine/threonine-protein kinase PAK 5 (Homo sapiens) (Q9P286 whole entry, looked up): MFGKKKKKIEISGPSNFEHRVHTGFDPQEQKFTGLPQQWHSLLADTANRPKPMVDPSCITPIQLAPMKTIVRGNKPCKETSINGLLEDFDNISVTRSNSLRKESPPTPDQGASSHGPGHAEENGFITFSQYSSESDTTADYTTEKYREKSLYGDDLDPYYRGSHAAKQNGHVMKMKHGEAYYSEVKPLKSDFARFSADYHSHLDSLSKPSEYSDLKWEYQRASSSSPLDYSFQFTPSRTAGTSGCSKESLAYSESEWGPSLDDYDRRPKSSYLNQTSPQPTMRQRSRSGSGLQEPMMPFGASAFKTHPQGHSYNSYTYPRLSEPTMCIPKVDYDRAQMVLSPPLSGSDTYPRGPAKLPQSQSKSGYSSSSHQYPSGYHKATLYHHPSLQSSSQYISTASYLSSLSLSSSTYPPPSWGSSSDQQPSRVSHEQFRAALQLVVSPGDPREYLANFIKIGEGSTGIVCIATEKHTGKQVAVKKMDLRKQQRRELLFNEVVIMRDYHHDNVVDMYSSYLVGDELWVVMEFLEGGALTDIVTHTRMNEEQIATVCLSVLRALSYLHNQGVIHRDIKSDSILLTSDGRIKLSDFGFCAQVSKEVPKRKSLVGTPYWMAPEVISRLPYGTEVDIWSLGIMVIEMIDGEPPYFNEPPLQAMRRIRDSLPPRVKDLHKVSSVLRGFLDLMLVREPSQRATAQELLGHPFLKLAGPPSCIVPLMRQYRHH
# Sequence of Activated CDC42 kinase 1 (Homo sapiens) (Q07912 whole entry, looked up): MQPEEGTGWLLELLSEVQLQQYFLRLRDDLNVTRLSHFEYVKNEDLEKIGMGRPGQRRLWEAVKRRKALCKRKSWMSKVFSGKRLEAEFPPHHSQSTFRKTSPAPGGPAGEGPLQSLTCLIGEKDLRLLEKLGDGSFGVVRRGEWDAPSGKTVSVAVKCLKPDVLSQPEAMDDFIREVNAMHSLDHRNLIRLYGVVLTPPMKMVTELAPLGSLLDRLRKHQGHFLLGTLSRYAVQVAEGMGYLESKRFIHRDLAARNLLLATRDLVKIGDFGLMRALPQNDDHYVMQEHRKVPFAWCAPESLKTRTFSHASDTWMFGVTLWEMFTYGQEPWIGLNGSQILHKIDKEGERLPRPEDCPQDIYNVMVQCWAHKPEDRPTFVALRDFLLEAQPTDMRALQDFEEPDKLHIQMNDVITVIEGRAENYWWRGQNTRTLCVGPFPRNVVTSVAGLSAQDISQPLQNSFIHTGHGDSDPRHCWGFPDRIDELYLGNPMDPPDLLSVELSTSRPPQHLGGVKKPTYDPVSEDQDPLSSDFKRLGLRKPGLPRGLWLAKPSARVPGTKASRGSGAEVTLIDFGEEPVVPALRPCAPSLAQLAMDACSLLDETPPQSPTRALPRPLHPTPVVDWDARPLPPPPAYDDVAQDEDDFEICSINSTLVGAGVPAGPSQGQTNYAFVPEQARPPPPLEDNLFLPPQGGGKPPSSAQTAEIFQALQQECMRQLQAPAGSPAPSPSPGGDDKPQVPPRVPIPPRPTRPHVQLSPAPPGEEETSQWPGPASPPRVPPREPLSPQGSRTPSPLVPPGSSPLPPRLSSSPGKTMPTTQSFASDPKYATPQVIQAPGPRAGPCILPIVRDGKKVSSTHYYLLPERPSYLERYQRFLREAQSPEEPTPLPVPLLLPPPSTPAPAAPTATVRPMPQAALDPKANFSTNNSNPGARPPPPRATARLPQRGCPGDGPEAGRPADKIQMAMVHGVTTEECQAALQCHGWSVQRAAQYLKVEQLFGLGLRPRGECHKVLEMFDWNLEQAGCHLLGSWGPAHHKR
# Sequence of PAS domain-containing serine/threonine-protein kinase (Homo sapiens) (Q96RG2 whole entry, the tested form may be a part): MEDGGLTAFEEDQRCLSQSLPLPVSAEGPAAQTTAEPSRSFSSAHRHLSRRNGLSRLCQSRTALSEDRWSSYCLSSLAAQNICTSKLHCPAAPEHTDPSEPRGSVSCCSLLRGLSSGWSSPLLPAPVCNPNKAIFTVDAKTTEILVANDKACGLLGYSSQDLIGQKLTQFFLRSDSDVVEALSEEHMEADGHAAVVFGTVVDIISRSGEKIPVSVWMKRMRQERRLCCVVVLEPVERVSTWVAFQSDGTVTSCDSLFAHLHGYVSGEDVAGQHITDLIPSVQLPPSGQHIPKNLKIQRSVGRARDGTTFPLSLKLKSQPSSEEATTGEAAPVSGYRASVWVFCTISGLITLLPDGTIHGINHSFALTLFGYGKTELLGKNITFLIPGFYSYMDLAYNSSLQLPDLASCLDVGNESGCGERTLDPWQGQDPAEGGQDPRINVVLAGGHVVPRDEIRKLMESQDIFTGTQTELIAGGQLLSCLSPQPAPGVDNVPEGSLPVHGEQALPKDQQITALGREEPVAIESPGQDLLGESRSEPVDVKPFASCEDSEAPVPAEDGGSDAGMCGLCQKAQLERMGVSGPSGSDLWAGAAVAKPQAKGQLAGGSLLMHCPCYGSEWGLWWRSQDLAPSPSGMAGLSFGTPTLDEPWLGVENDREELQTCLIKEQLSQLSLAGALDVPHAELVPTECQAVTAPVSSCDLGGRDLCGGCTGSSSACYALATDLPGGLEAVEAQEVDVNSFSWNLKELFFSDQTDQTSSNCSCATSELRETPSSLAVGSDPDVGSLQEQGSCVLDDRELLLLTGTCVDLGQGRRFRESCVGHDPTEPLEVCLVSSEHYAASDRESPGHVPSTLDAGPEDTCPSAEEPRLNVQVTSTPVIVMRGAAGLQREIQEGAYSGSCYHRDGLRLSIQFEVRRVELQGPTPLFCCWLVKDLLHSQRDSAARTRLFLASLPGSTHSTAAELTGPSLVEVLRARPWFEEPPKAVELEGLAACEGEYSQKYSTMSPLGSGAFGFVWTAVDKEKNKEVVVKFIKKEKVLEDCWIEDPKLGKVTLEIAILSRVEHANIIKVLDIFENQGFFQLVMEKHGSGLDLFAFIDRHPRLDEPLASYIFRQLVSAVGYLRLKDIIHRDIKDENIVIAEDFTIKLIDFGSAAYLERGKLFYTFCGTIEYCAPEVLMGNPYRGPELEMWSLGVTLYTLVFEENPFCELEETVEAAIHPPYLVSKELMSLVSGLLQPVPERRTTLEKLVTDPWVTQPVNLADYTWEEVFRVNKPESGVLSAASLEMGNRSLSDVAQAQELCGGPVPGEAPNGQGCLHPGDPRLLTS
# Sequence of Serine/threonine-protein kinase PAK 6 (Homo sapiens) (Q9NQU5 whole entry, looked up, the tested form may be a part): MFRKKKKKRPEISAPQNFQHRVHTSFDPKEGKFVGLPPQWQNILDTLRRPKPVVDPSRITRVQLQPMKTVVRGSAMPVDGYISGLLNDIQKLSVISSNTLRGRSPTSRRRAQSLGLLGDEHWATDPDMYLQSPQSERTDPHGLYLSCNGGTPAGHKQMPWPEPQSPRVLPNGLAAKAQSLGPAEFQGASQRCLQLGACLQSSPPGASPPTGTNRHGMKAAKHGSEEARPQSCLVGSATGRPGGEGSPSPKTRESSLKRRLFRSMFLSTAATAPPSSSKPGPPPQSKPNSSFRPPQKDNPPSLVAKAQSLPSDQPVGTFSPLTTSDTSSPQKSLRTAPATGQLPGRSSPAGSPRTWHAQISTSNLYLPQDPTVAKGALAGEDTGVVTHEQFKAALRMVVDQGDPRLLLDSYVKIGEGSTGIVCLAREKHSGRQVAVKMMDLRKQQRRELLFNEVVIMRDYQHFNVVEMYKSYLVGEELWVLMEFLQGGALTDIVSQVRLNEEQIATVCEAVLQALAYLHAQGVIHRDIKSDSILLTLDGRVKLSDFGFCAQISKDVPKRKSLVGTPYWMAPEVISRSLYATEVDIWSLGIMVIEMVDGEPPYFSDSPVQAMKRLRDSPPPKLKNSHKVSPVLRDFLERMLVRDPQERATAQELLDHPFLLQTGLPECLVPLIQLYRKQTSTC
compound,measurement,setting,value
COC(=O)[C@@]1(O)C[C@H]2O[C@]1(C)n1c3ccccc3c3c4c(c5c6ccccc6n2c5c31)C(=O)NC4,residual activity,[1],6%
same,residual activity,[2],1%
same,residual activity,[3],0%
same,residual activity,[4],-1%
same,residual activity,[5],14%
same,residual activity,[6],4%
same,residual activity,[7],0%
same,residual activity,[8],0%
same,residual activity,[9],10%
same,residual activity,[10],1%
same,residual activity,[11],24%
same,residual activity,[12],0%
same,residual activity,[13],-1%
same,residual activity,[14],0%
same,residual activity,[15],-5%
same,residual activity,[16],1%
same,residual activity,[17],1%
same,residual activity,[18],1%
same,residual activity,[19],0%
same,residual activity,[20],32%
C[S+]([O-])c1ccc(-c2nc(-c3ccc(F)cc3)c(-c3ccncc3)[nH]2)cc1 (stereo not drawn),residual activity,[1],105%
same,residual activity,[2],104%
same,residual activity,[3],110%
same,residual activity,[4],100%
same,residual activity,[5],113%
same,residual activity,[6],113%
same,residual activity,[7],93%
same,residual activity,[8],39%
same,residual activity,[9],122%
same,residual activity,[10],93%
same,residual activity,[11],87%
same,residual activity,[12],23%
same,residual activity,[13],109%
same,residual activity,[14],94%
same,residual activity,[15],104%
same,residual activity,[16],90%
same,residual activity,[17],97%
same,residual activity,[18],94%
same,residual activity,[19],138%
same,residual activity,[20],110%
O=c1c2ccccc2[nH]c(=S)n1CCN1CCC(=C(c2ccc(F)cc2)c2ccc(F)cc2)CC1,residual activity,[5],85%
O=C(CCCc1ccc(-c2ccccc2F)cc1)Nc1ccc(O)cc1,residual activity,[5],102%
O=C1NC(=O)c2c1c1c3ccccc3[nH]c1c1[nH]c3cc(Br)ccc3c21,residual activity,[5],89%
Cn1sc(=O)n(Cc2ccccc2)c1=O,residual activity,[5],100%
Nc1nccc(-c2c(-c3ccc(F)cc3)ncn2C2CCNCC2)n1,residual activity,[5],129%
CC#CC(=O)Nc1cc2c(Nc3ccc(F)c(Cl)c3)ncnc2cn1,residual activity,[5],101%
O=C1Nc2ccc3ncsc3c2/C1=C/c1c[nH]cn1,residual activity,[1],70%
same,residual activity,[2],34%
same,residual activity,[3],83%
same,residual activity,[4],36%
same,residual activity,[5],46%
same,residual activity,[6],2%
same,residual activity,[7],64%
same,residual activity,[8],17%
same,residual activity,[9],72%
same,residual activity,[10],57%
same,residual activity,[11],85%
same,residual activity,[12],13%
same,residual activity,[13],10%
same,residual activity,[14],2%
same,residual activity,[15],3%
same,residual activity,[16],3%
same,residual activity,[17],6%
same,residual activity,[18],5%
same,residual activity,[19],26%
same,residual activity,[20],68%
CCCC(=O)Oc1ccc2[nH]c(C(=O)c3cc4ccccc4[nH]3)cc2c1,residual activity,[5],122%
COc1cc2ncnc(Nc3ccc(O)c(Br)c3)c2cc1OC,residual activity,[5],73%
COc1cc2ncnc(Nc3ccc(OCc4ccccc4)cc3)c2cc1OC,residual activity,[1],83%
same,residual activity,[2],79%
same,residual activity,[3],100%
same,residual activity,[4],103%
same,residual activity,[5],107%
same,residual activity,[6],71%
same,residual activity,[7],22%
same,residual activity,[8],10%
same,residual activity,[9],86%
same,residual activity,[10],76%
same,residual activity,[11],135%
same,residual activity,[12],119%
same,residual activity,[13],108%
same,residual activity,[14],99%
same,residual activity,[15],119%
same,residual activity,[16],82%
same,residual activity,[17],107%
same,residual activity,[18],90%
same,residual activity,[19],92%
same,residual activity,[20],95%
COc1cc2ncnc(Nc3ccc(Oc4ccccc4)cc3)c2cc1OC,residual activity,[5],98%
O=C1NC(=O)c2c1c1c3ccccc3n3c1c1c2c2ccccc2n1C1CCC3O1,residual activity,[3],19%
same,residual activity,[4],15%
same,residual activity,[7],8%
same,residual activity,[8],13%
same,residual activity,[9],81%
same,residual activity,[10],79%
same,residual activity,[11],90%
same,residual activity,[12],93%
same,residual activity,[13],74%
same,residual activity,[14],71%
same,residual activity,[15],55%
same,residual activity,[16],68%
same,residual activity,[17],39%
same,residual activity,[18],48%
same,residual activity,[19],96%
same,residual activity,[20],93%
O=C1c2ccccc2-c2nc3nnnn3nc21,residual activity,[1],80%
same,residual activity,[2],74%
same,residual activity,[3],112%
same,residual activity,[4],112%
same,residual activity,[7],109%
same,residual activity,[8],80%
same,residual activity,[15],122%
same,residual activity,[16],75%
same,residual activity,[19],107%
same,residual activity,[20],128%
O=C1NC(=O)/C(=C\c2ccc3nccnc3c2)S1,residual activity,[5],87%
CN([C@@H](Cc1ccc(OS(=O)(=O)c2cccc3cnccc23)cc1)C(=O)N1CCN(c2ccccc2)CC1)S(=O)(=O)c1cccc2cnccc12,residual activity,[5],79%
O=C1NC(=O)c2c1c1c3ccccc3[nH]c1n1cncc21,residual activity,[5],57%
CCn1cnc2c(Nc3cccc(Cl)c3)nc(N[C@@H]3CCCC[C@@H]3N)nc21,residual activity,[1],38%
same,residual activity,[2],11%
same,residual activity,[3],38%
same,residual activity,[4],10%
same,residual activity,[5],113%
same,residual activity,[6],69%
same,residual activity,[7],34%
same,residual activity,[8],4%
same,residual activity,[9],82%
same,residual activity,[10],34%
same,residual activity,[11],123%
same,residual activity,[13],77%
same,residual activity,[14],22%
same,residual activity,[15],64%
same,residual activity,[16],22%
same,residual activity,[17],38%
same,residual activity,[18],10%
same,residual activity,[19],91%
same,residual activity,[20],100%
CC(C)(C)n1nc(Cc2cccc3ccccc23)c2c(N)ncnc21,residual activity,[5],116%
CC(C)n1cnc2/c(=N/c3cccc(Cl)c3)nc(NCCO)[nH]c21,residual activity,[5],113%
CN[C@@H]1C[C@H]2O[C@@](C)([C@@H]1OC)n1c3ccccc3c3c4c(c5c6ccccc6n2c5c31)C(=O)NC4,residual activity,[9],0%
same,residual activity,[10],1%
same,residual activity,[17],8%
same,residual activity,[18],1%
